# Experimental data reported in ChEMBL document CHEMBL1157539, “Thousands of chemical starting points for antimalarial lead identification” (Nature, 2010).
# Experiments:
# Format in all cases: functional
# [1] = test system: Plasmodium falciparum; experiment: GSK_TCMDC: Inhibition of Plasmodium falciparum 3D7 in whole red blood cells, using parasite LDH activity as an index of growth. Test compounds present at 2uM
# [2] = test system: Plasmodium falciparum; experiment: GSK_TCMDC: Inhibition of Plasmodium falciparum Dd2 in whole red blood cells, using parasite LDH activity as an index of growth. Test compounds present at 2uM
# [3] = test system: HepG2; experiment: GSK_TCMDC: Percent inhibition of human HepG2 cell line. Test compounds present at 10uM.
Compound,Inhibition [1] [%],Inhibition [2] [%],Inhibition [3] [%]
CC(=O)Nc1ccc(NC(=O)c2cc(-c3ccc(C)cc3O)n[nH]2)cc1,100,78,0
Cc1ccc2c(Cl)c(C(=O)N3CCCc4ccccc43)sc2c1,99,15,4
NS(=O)(=O)c1cccc(N/C=C2\C(=O)Nc3ccc(S(=O)(=O)Cc4c(Cl)cccc4Cl)cc32)c1,92,99,1
O=C(Nc1cccc(-c2nn3ccccc3c2-c2ccnc(Nc3cccc(F)c3)n2)c1)c1c(F)ccc(F)c1Cl,93,38,41
Cc1cc2nc(-c3ccc(OCC(=O)NCc4ccc(C(C)(C)C)cc4)cc3)[nH]c2cc1C,94,0,11
O=C(O)C(F)(F)F.OCC1CCN(Cc2ccc(-c3ccc(-c4nc5ccccc5[nH]4)cc3)cc2)CC1,100,84,37
Cl.NC1CCN(Cc2cccc(-c3ccc(-c4nc5cc(C(F)(F)F)ccc5[nH]4)cc3)c2)C1 (stereo unspecified),99,97,21
O=C(/C=C/c1ccc(Cl)cc1Cl)N1CCC(CCN2CCC(c3c[nH]c4ccccc34)CC2)CC1,98,37,94
CCN1CCN(Cc2ccc(-c3ccc(NS(=O)(=O)c4cccc5cccnc45)cc3)cc2)CC1.O=C(O)C(F)(F)F,90,42,29
CC(C)(C)c1nn(-c2ccccc2)c2[nH]c(=O)c(CNCc3ccc4c(c3)OCO4)cc12,92,32,1
COc1ccc(OC)c(NC(=O)CSc2nc(-c3ccccc3Cl)ns2)c1,95,32,0
Cl.NC(=O)c1cccc(Nc2nccc(Nc3ccc4[nH]c(-c5ccccc5)cc4c3)n2)c1,100,98,28
O=C(Nc1ccccc1)c1nn(CCCN2CCC(N3CCCC3)CC2)cc1-c1ccc(Cl)c(Cl)c1,100,98,31
Cc1ccc(NC(=O)c2cccc(N3CCN(c4ccncc4)CC3)c2)cc1F.O=C(O)C(F)(F)F,100,72,43
Cc1cc(NC(=O)Nc2ccc(C(C)(C)C)cc2)c2ccccc2n1,100,57,0
CN(C)CCC1CCN(CCS(=O)(=O)c2cccc(Nc3ccc(-c4ccsc4)cn3)c2)CC1,97,6,49
CC1(C)CC(NC(=O)NC2CCN(Cc3ccccc3)CC2)CC(C)(CNC(=O)NC2CCN(Cc3ccccc3)CC2)C1 (stereo unspecified),93,2,10
CC(C)CCn1c(Sc2ccc(C#N)c([N+](=O)[O-])c2)nnc1-c1ccc(N(C)C)cc1,97,96,11
CN1CCC(NCc2cccc(-c3ccc(S(=O)(=O)NCCc4ccccn4)c(F)c3)c2)CC1.O=C(O)C(F)(F)F,98,26,11
CC[C@H](C)CNC(=O)c1cncc(-c2ccc(CNCC3CNCCCO3)cc2)c1.O=C(O)C(F)(F)F (stereo partly specified),100,0,0
O=C(O)C(F)(F)F.O=C1CCCN1CCCNCc1cccc(-c2cccc(-c3nc4cc(F)ccc4[nH]3)c2)c1,100,69,6
O=C(C=Cc1ccc(Cl)c(Cl)c1)NCCCCCN1CCCC(CCCNS(=O)(=O)c2ccc(Br)cc2)C1 (stereo unspecified),88,5,43
COc1ccc(OCC(=O)Nc2cc(-c3nc4ccccc4[nH]3)ccc2Cl)cc1,94,33,18
CN1CCC(N2CCN(Cc3cccc(-c4ccc(-c5nc6ccccc6[nH]5)cc4)c3)CC2)CC1.O=C(O)C(F)(F)F,100,99,56
NC(=O)c1cccc(CNC(=O)NC[C@H]2CN(Cc3ccc(Cl)c(Cl)c3)CCO2)c1,98,65,0
O=C(Nc1cccc(CN2CCCN(Cc3ncc[nH]3)CC2)c1)c1ccc(Cl)c(Cl)c1.O=C(O)C(F)(F)F,100,16,8
O=C(O)C(F)(F)F.c1cc(-c2ccc(CNCc3ccc(-c4csnn4)cc3)cc2)cc(-c2nc3ccccc3[nH]2)c1,100,96,60
